Compound activity as filed in PubChem BioAssay.
A selection: hits, their analogues and other compounds. The true share with any hit is near 7%.
USP30 inh – blocks human USP30 ubiquitin-rhodamine cleavage; Q70CQ3; purified USP30, Ub-rhodamine cleavage fluorescence; inhibition, % at 25 µM; 47,000 compounds, 5.3% hits; AID 1645860
Target sequence (Q70CQ3 whole entry, looked up): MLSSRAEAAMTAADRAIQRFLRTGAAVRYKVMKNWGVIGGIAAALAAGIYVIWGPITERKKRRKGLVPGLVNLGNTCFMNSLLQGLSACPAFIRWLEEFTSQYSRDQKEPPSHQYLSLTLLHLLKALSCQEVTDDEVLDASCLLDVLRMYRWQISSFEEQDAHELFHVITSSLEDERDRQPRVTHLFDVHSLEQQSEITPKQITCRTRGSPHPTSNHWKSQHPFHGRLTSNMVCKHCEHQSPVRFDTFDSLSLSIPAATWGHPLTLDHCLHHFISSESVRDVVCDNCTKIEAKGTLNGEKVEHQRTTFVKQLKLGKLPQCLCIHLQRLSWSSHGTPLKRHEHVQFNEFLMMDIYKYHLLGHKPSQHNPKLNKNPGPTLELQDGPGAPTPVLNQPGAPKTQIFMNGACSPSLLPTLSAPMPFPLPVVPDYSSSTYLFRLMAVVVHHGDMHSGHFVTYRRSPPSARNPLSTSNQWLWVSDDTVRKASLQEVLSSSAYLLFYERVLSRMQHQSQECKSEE
USP28 block – human USP28 deubiquitinase inhibition. AID 1645857. purified USP28, Ub-rhodamine cleavage fluorescence, 30 min. 47,000 compounds, 3% hits. inhibition, % at 25 µM. Q96RU2
Numbers without * were called inactive. Rule as the data show it: active = inhibition above about 30%; inactive = the rest.

`COc1ccc(OC)c(C(C(=O)NC2CCCCC2)N(C(=O)c2ccc3c(c2)OCCO3)c2ccc(C)cc2)c1` (stereo not given) gave USP30 inh 40.9* and USP28 block 22.4.
For O=c1c2c(nc3nc(C(c4ccccc4)c4ccccc4)[nH]n13)CCC2 the results were USP30 inh 17.5 and USP28 block 7.8.
For N#Cc1ccc(C(=O)N2CCCC(COc3ccc(C(=O)N4CCOCC4)cc3)C2)cc1 (stereo not given) the results were USP30 inh 5.0 and USP28 block 2.0.
Screening O=C(Cc1nnc(-c2cnccn2)o1)Nc1ccc(Cl)cc1 returned USP30 inh 37.6* and USP28 block 22.6.
Screening Cc1cccc(NC(=O)COc2cc(C)nc(N3CCCCC3)n2)c1 returned USP30 inh 30.4* and USP28 block 13.7.
CCc1cccc(NC(=O)c2ccc(SCCN3CCOCC3)nc2)c1 was read as USP30 inh 15.4 and USP28 block 17.3.
Screening CC(=O)c1ccccc1NC(=O)COc1ccc(-c2ccc(C#N)cc2)cc1 returned USP30 inh 5.0 and USP28 block 9.4.
O=C(NC1CCN(C(=O)c2c(Cl)cccc2Cl)CC1)c1ccccc1 was read as USP30 inh 24.2 and USP28 block 9.5.
O=C(c1ccoc1)N1CCC2(CC1)CCN(c1ncccn1)CC2 was read as USP30 inh -9.8 and USP28 block -9.9.
`Cc1ccc(S(=O)(=O)Nc2ccccc2SCCS(=O)(=O)c2ccc(Cl)cc2)cc1` gave USP30 inh 50.6* and USP28 block 27.6.
O=C(Nc1ccc2c(c1)COC2=O)c1ccc(F)cc1 was read as USP30 inh -2.0 and USP28 block 0.0.
COCCN1C[C@H]2CCN(C(=O)c3cc(C)on3)CC[C@H]2S1(=O)=O was read as USP30 inh 21.3 and USP28 block 2.5.
Cc1cc2n(n1)[C@@H](C(F)F)C[C@@H](C1CCN(C(=O)Cc3sc(C)nc3C)CC1)N2 was read as USP30 inh 4.6 and USP28 block -4.7.
Screening COc1ccc(-c2nc3n(n2)C(CC(=O)Nc2cccc4ccccc24)C(=O)N3)cc1 (stereo not given) returned USP30 inh 52.1* and USP28 block 26.9.
`c1ccc(-n2cc(-c3noc(-c4cccnc4)n3)nn2)cc1` gave USP30 inh 27.9 and USP28 block 7.1.
Screening O=C(NC1CC1)c1ccc(OCC2CCCN(C(=O)c3ccccc3)C2)cc1 (stereo not given) returned USP30 inh 21.5 and USP28 block 15.4.
`O=c1c2ccc(F)cc2ncn1Cc1csc(-c2ccccc2)n1` gave USP30 inh -118.2 and USP28 block 47.4*.
For O=S(=O)(NC1CCCCC1)c1cnc[nH]1 the results were USP30 inh 26.3 and USP28 block 7.5.
Screening CCOCCCNC(=O)NC(CCC(C)C)c1c(-n2cccc2)sc2c1CCN(CC)C2 (stereo not given) returned USP30 inh inactive and USP28 block -203.0.
For O=[N+]([O-])c1cccc(-c2nnc(-c3ccccn3)o2)c1 the results were USP30 inh 2.2 and USP28 block -5.8.
Cc1ccc(NC(=O)c2ccn(COc3ccccc3Cl)n2)nc1 was read as USP30 inh 48.1* and USP28 block 19.2.
`CCc1ccc(-n2ccc(=O)c(-c3nc(-c4cccc(F)c4)no3)n2)cc1` gave USP30 inh 23.3 and USP28 block -1.8.
Screening CN(Cc1ccccc1F)C(=O)c1ccc(-c2ccccc2F)o1 returned USP30 inh -0.4 and USP28 block 18.4.
For COc1ccc(/C=C/C(=O)Nc2nc3n(n2)C(c2ccccc2)CC(=O)N3)cc1OC (stereo not given) the results were USP30 inh 24.4 and USP28 block 13.3.
Screening Cc1ccc(-n2c(=O)[nH]c3c(C(N)=O)nc(-c4ccccn4)nc32)cc1 returned USP30 inh -78.9 and USP28 block -28.0.
For O=C1OC(C(=O)Nc2nc3c(ccc4ccccc43)s2)Cc2ccccc21 (stereo not given) the results were USP30 inh 9.3 and USP28 block 5.7.
For Cc1cc2n(n1)CC(C)(C(=O)NCc1ccccc1)N(c1ccc3c(c1)OCCO3)C2=O (stereo not given) the results were USP30 inh -16.0 and USP28 block -3.8.
For O=C(CSc1nc2ccccc2[nH]1)c1ccccc1F the results were USP30 inh 3.1 and USP28 block 3.0.
CCc1cccc(C)c1NC(=O)CSc1nnc(COc2ccccc2)n1CC was read as USP30 inh 1.0 and USP28 block 0.8.
`O=C(Nc1nc2c(ccc3ccccc32)s1)C1CCCC1` gave USP30 inh 34.3* and USP28 block 29.0.
Cc1ccccc1Cn1c(=O)n(CCCC(=O)N2CCc3ccccc3C2)c(=O)c2ccccc21 was read as USP30 inh 47.4* and USP28 block 24.1.
For CCOc1ccc2cc3c(nc2c1)OC(=O)N(Cc1ccc(OC)cc1)C3 the results were USP30 inh 37.8* and USP28 block 13.5.
`C[C@@H](C(=O)NCc1ccc(F)cc1)N1C(=O)N2CCc3c([nH]c4ccccc34)[C@@]2(C)C1=O` gave USP30 inh 46.4* and USP28 block 36.2*.
`Cc1cccc(NC(=O)NCCN2CCc3ccccc3C2)c1` gave USP30 inh -0.2 and USP28 block -1.1.
